The record followed here is PubChem BioAssay.

Molecules are shown by their SMILES. Active and inactive are the calls of the source. Unless noted, how the calls were made is not given here.

A short description of assay [1]: compounds binding Alexa647 anti-His antibody – biochemical, small-molecule microarray, 635 nm fluorescence, artefact control for SMM control protein annotation, primary screen (AID 1128).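 Further: score merges feature fluorescence with signal-to-noise for each printed compound spot.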 The settings on record: higher = more signal.
Assay [2] relates to Human papillomavirus type 1a E7 protein (residues 1-88). Nature of the assay: HPV1a E7 small-molecule binders, primary screen, biochemical, small-molecule microarray, residues 1-88, 635 nm (AID 1129). The settings on record: small-molecule microarray binding, fluorescence 635 nm; higher = more signal.
Assay [3] deals with Focal adhesion kinase 1 (Homo sapiens) (UniProt Q05397). Nature of the assay: PTK2 protein binding on printed compound slides – biochemical, small-molecule microarray, 635/667 nm fluorescence, BSA, DTT, primary screen (AID 1130).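 Further: composite of spot emission at 667 nm and signal to noise over triplicate slides.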 The settings on record: 635 nm fluorescence, higher = more signal.
Focal adhesion kinase 1 (Homo sapiens), sequence (Q05397 whole entry, looked up): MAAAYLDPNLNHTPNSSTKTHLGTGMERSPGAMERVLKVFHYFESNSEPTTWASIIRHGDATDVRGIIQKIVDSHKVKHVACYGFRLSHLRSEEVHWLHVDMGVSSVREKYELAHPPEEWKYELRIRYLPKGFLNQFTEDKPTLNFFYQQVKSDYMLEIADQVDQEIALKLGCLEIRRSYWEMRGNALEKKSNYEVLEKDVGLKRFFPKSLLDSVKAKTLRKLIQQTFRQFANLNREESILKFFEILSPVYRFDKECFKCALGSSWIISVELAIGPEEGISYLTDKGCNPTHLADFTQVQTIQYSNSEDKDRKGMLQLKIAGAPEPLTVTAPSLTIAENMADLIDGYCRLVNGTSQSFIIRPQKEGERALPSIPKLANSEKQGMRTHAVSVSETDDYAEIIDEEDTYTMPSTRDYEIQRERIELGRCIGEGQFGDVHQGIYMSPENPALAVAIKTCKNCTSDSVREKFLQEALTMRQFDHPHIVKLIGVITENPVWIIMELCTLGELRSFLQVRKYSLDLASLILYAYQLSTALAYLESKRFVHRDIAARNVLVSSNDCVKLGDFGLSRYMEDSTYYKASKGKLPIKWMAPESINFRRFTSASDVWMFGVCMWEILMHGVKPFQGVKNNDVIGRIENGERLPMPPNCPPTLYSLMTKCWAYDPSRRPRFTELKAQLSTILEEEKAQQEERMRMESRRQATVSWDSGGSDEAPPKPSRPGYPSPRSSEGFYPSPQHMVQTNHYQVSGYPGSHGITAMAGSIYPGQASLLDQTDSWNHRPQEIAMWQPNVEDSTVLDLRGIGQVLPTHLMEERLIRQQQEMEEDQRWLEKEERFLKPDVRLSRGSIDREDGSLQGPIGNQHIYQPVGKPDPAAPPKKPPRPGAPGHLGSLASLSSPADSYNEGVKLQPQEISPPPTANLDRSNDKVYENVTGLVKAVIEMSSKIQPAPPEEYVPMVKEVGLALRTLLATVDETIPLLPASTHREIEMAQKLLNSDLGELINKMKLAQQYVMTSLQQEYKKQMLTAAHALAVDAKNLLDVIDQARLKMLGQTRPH
The test system of assay [4] is Fibrinogen (Alexa647-labelled). Nature of the assay: Alexa647-fibrinogen binding to printed small molecules – biochemical, small-molecule microarray, 635/667 nm fluorescence, artefact control for SMM control-protein annotation, profiling panel (AID 1131).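 Further: z-score merges 667 nm fluorescence with per-spot signal-to-noise over triplicate slides.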 The settings on record: fibrinogen-A647 binding fluorescence, higher = more signal.
In assay [5] the target is Follistatin (Homo sapiens) (UniProt P19883). As to the kind of experiment: FST protein binding to printed compounds – biochemical, small-molecule microarray, 635/667 nm fluorescence, primary screen (AID 1132). The settings on record: 635 nm fluorescence, higher = more signal.
Follistatin (Homo sapiens), sequence (P19883 whole entry, looked up): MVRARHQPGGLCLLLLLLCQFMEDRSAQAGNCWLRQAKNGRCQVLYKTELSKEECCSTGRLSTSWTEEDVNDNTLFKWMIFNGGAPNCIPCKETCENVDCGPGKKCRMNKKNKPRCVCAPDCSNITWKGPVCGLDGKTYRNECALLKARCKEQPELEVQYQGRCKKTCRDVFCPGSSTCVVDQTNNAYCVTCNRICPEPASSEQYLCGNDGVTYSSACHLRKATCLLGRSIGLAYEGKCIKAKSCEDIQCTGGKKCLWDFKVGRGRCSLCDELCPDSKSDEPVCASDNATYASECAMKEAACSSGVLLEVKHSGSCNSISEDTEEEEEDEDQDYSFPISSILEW
Assay [6] addresses Fibroblast growth factor 2 (Homo sapiens) (UniProt P09038). Nature of the assay: basic fibroblast growth factor binding to printed compounds – biochemical, small-molecule microarray, 635/667 nm fluorescence, primary screen (AID 1133). The settings on record: FGF2, fluorescence 635/667, higher = more signal.
Assay [7] can be described thus: JC-1 mitochondrial potential readout, lung cancer cells – cell-based, A549, JC-1 fluorescence, basal, 24 h, 100 nL, profiling panel (AID 1138).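 Further: A549 lung adenocarcinoma cells under basal conditions with no added stimulus; test concentration not given here.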 The settings on record: higher = more signal.
Another assay has as its system Lefty1. As to the kind of experiment: Lefty1 protein binding to printed compounds – biochemical, small-molecule microarray, 635/667 nm fluorescence, primary screen (AID 1139). The settings on record: fluorescence 635/667, higher = more signal.
Assay [8] deals with wheat germ agglutinin (Triticum aestivum), Alexa647-labelled. As to the kind of experiment: Alexa647-WGA lectin binding to printed small molecules – biochemical, small-molecule microarray, 635/667 nm fluorescence, artefact control for SMM control-protein annotation, profiling panel (AID 1140).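 Further: score merges 667 nm feature emission with signal to noise over triplicate slides.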 The settings on record: WGA-A647 binding, 635 nm fluorescence, higher = more signal.
Assay [9] deals with Luciferin 4-monooxygenase (Photinus pyralis) (UniProt P08659). As to the kind of experiment: inhibition of purified Photinus pyralis luciferase – biochemical, luminescence, purified enzyme, 2006 set, primary screen (AID 1141).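 Further: cell-free assay with purified firefly luciferase at 100 ng per well in PBS; test concentration not given here.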 The settings on record: purified firefly luciferase, SteadyGlo luminescence, 30 min; higher = more signal, called active from +8 up or from −8 down.
Luciferin 4-monooxygenase (Photinus pyralis), sequence (P08659 whole entry, looked up): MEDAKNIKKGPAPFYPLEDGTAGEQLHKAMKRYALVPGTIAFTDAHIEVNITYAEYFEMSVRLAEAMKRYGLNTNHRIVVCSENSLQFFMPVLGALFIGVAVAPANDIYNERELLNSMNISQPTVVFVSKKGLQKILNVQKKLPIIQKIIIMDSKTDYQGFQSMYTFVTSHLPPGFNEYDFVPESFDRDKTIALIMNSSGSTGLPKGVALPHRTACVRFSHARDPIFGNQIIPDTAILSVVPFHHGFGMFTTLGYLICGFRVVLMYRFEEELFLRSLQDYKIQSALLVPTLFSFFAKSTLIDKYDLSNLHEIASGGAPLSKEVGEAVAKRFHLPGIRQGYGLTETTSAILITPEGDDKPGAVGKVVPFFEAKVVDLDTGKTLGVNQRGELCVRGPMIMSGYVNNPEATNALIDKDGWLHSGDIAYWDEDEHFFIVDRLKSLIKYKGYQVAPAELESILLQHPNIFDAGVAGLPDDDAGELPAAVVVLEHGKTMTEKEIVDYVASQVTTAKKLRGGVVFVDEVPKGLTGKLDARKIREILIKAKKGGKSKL
The test system of assay [10] is Wnt5a (protein binding on small-molecule microarray). Nature of the assay: small molecules binding Wnt5a protein – biophysical, small-molecule microarray, 635/667 nm fluorescence, primary screen (AID 1142).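 Further: fluorescence read at 667 nm with signal to noise per printed feature.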 The settings on record: 635 nm fluorescence, higher = more signal.
Assay [11] can be described thus: ATP-based viability of Huh7 replicon cells – cell-based, CellTiter-Glo luminescence, basal, 48 h, cytotoxicity control for HCV replication inhibitor project, primary screen (AID 1143).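 Further: Huh7 hepatoma cells carrying a hepatitis C replication reporter with no stimulus; test concentration not given here.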 The settings on record: higher = more signal, called active from +8 up or from −8 down. For orientation: Replicon systems follow genome replication, usually without infectious particles.

The nature of assay [12]: Pseudomonas biofilm growth suppression – PAO1 strain, BacTiter-Glo luminescence, LB-PBS, primary screen (AID 1144). The settings on record: P. aeruginosa PAO1 biofilm, 12 h, higher = more signal.
Assay [13] in a line: basal CRE-LacZ reporter activity in PC12 – cell-based, unstimulated, primary screen (AID 1145). The settings on record: no forskolin, luminescence, 4.5 h, higher = more signal, called active from +8 up or from −8 down.
Assay [14] can be described thus: forskolin-driven CRE-LacZ activity in PC12 – cell-based, CRE-LacZ reporter, forskolin-stimulated, primary screen (AID 1146).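 Further: PC12 cells with 6xCRE LacZ reporter stimulated by forskolin 10 µM; beta-galactosidase reporter signal reflecting CREB driven transcription.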 The settings on record: luminescence, 4.5 h, higher = more signal, called active from +8 up or from −8 down.
For assay [15], the target named is Streptavidin (Streptomyces avidinii) (UniProt P22629). Nature of the assay: compounds binding control protein streptavidin – biophysical, small-molecule microarray, 635/667 nm fluorescence, artefact control for SMM compound annotation, primary screen (AID 1147).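 Further: signal reflects streptavidin binding to arrayed compounds as a control protein.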 The settings on record: higher = more signal.
Streptavidin (Streptomyces avidinii), sequence (P22629 whole entry, looked up): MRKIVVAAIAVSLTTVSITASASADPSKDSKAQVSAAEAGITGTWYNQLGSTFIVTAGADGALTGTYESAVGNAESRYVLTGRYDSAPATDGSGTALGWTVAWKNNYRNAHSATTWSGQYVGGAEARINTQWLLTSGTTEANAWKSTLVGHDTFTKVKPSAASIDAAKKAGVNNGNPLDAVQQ
A short description of assay [16]: probe aInhba binding on compound microarray – biochemical, small-molecule microarray, 635/667 nm fluorescence, primary screen (AID 1148).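 Further: score merges 667nm spot fluorescence with signal-to-noise for antibody binding to printed compounds.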 The settings on record: higher = more signal.
For assay [17], the target named is Torsin-1A (Homo sapiens) (UniProt O14656). Nature of the assay: TOR1A wild-type binding on microarray – cell lysate, small-molecule microarray, lysate, 635/667 nm, primary screen (AID 1149). The settings on record: COS7 hTOR1A-WT lysate, 635 nm fluorescence, higher = more signal.
Torsin-1A (Homo sapiens), sequence (O14656 whole entry, looked up): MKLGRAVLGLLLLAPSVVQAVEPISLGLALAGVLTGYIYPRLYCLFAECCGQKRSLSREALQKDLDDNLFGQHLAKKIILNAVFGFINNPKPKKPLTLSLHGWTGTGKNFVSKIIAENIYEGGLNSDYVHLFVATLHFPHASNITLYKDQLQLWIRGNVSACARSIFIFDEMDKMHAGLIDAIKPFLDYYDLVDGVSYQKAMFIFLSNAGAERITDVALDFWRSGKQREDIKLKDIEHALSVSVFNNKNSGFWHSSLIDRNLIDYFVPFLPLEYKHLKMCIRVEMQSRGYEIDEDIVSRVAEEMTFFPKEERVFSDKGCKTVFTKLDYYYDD
Assay [18] shares this target. Nature of the assay: torsin A mutant lysate binding on microarrays – cell lysate, small-molecule microarray, COS7 lysate, 635/667 nm fluorescence, primary screen (AID 1150).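 Further: score pools 667 nm emission and signal to noise measuring lysate protein binding.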 The settings on record: COS7 hTOR1A mutant lysate, 635 nm fluorescence, higher = more signal.
Assay [19] deals with Sonic hedgehog protein (Shh). Nature of the assay: Sonic hedgehog microarray binding compounds – biochemical, small-molecule microarray, 635/667 nm fluorescence, primary screen (AID 1151).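 Further: Shh protein binding to compounds spotted on small-molecule microarray slides; score combines spot fluorescence intensity with signal-to-noise across triplicate slides.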 The settings on record: 635 nm fluorescence, higher = more signal.

Fibroblast growth factor 2 (Homo sapiens), sequence (P09038 whole entry, looked up): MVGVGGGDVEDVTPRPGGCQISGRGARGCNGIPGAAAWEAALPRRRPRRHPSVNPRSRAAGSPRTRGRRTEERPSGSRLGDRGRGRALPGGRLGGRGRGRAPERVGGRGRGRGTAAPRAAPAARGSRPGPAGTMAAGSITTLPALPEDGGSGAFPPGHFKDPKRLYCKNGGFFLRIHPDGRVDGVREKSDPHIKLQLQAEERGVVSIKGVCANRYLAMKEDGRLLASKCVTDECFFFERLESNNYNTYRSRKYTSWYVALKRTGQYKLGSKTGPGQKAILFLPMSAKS

Turning to `CCCC=C(CCC)[C@@H](NS(=O)(=O)c1ccc(Cl)cc1)c1ccccc1`, the composite z-score in assay [1] was 1.12; in [2], -0.382; in assay [3], 0.884; in assay [4], 0.522; in assay [5], -0.883; in [6], -0.919. Moreover, the composite z-score in the assay with Lefty1 is -1.17; in assay [8], 0.303; in assay [10], 0.0207; in assay [15], 0.489; in assay [16] it was 0.0807; in the assay with Torsin-1A (Homo sapiens) [17], -0.721. Moreover, the composite z-score with Torsin-1A (Homo sapiens) [18] was -0.292; in assay [19], -1.12. Also, the z-score in [7] was -0.576; in assay [9], 1.8 (inactive); in assay [11] it was -2.29 (inactive); in [12], -0.527 (inactive); in assay [13], 0.197 (inactive); in [14], 0.261 (inactive).

`CC(C)(C)OC(=O)CC[C@]1(C(=O)N2CCOCC2)N=C(c2ccc(OCCCO)cc2)O[C@H]1c1ccccc1CN=[N+]=[N-]`: the composite z-score in assay [1] was 0.442; in assay [2], 1.29; in assay [3] it was 0.527; in [4] it was 0.979; in assay [5], 1.42; in assay [6], 1.39. Moreover, the composite z-score turned out to be 0.23 with Lefty1; 1.19 in assay [8]; 1.07 in assay [10]; 1.08 in assay [15]; 0.279 in assay [16]; 1.12 with Torsin-1A (Homo sapiens) [17]. For the same molecule, the composite z-score with Torsin-1A (Homo sapiens) [18] is 1.58; in assay [19], 0.242. Further, the z-score is -0.423 in assay [7]; -1.15 (inactive) in assay [9]; -0.569 (inactive) in [11]; -0.405 (inactive) in assay [12]; -0.263 (inactive) in [13]; -1.4 (inactive) in assay [14].

On to `COC(=O)[C@@]1(Cc2ccc(F)cc2)[C@H]2c3cc(C(=O)N4CCCC4)n(CCO)c3C[C@H]2CN1C(=O)c1ccccc1`, for which the composite z-score was 0.896 in [1]; 1.05 in assay [2]; 1.51 in [3]; -2.15 in assay [4]; -0.212 in [5]; -0.862 in assay [6]. The composite z-score is -0.0322 with Lefty1; 0.0962 in assay [8]; 0.181 in assay [10]; 0.0865 in assay [15]; -0.0719 in assay [16]; -0.113 with Torsin-1A (Homo sapiens) [17]. Further, the composite z-score was 0.0413 with Torsin-1A (Homo sapiens) [18] and -1.69 in assay [19]. In addition, the z-score in [7] is 1.44; in assay [9] it was 1.74 (inactive); in assay [11], -0.225 (inactive); in assay [12], 0.452 (inactive); in [13], 0.201 (inactive); in assay [14], -0.773 (inactive).

On to `CC(C)CNC(=O)[C@@H]1c2ccccc2C(=O)N(Cc2ccccc2)[C@H]1c1ccc(CO)cc1`, for which the composite z-score was 1.85 in assay [1]; 0.601 in assay [2]; 0.0313 in assay [3]; -0.66 in [4]; -0.0977 in assay [5]; 0.605 in [6]. In addition, the composite z-score is -1.7 with Lefty1; -0.481 in [8]; -0.267 in assay [10]; -1.04 in assay [15]; -0.285 in assay [16]; 0.3 with Torsin-1A (Homo sapiens) [17]. Further, the composite z-score in the assay with Torsin-1A (Homo sapiens) [18] is 1.2; in [19] it was -0.693. Further, the z-score in [7] was 0.0606; in assay [9], 0.0723 (inactive); in assay [11], -0.692 (inactive); in assay [12], -0.33 (inactive); in assay [13], 0.441 (inactive); in assay [14] it was -0.0682 (inactive).

Turning to `CCc1cccc(NC(=O)O[C@H]2[C@H](OC(=O)Nc3ccc4c(c3)OCO4)[C@H](OC(=O)Nc3ccc4c(c3)OCO4)[C@@H](OC)O[C@@H]2CO)c1`, the composite z-score was 2.14 in assay [1]; 1.24 in assay [2]; -0.164 in assay [3]; 0.97 in assay [4]; 0.987 in assay [5]; 0.0183 in assay [6]. Moreover, the composite z-score in the assay with Lefty1 amounted to 0.478; in assay [8], 0.815; in assay [10], 0.322; in [15] it was 0.0602; in assay [16] it was 0.0497; with Torsin-1A (Homo sapiens) [17], 0.138. Besides, the results for the composite z-score (with Torsin-1A (Homo sapiens) [18]; in [19]) were 0.97 and 1.91, respectively. In addition, the z-score in [7] was -0.308; in [9], -10.5 (active); in assay [11] it was -4.18 (inactive); in [12], -0.373 (inactive); in assay [13], -0.3 (inactive); in assay [14], -0.321 (inactive).
